Records with an inconclusive call do not appear. Active and inactive are the calls of the source. Calls follow the shape of the dose curve; as a rule, active = well fitted cell-killing curve with a large enough effect; inconclusive = small, poorly fitted or top-dose-only effect, or effect the other way; inactive = flat fitted curve, though single readings scatter.
The compounds below were run on OV90 (assay: Primary qHTS to identify gynecologic anti-cancer compounds using libraries of approved drugs and bioactive compounds (AID 1345084; also: nearly all actives have a fitted effect of over 55% in size)). Details: Gynecologic cancer cell panel viability, ATPlite luminescence, 48 h; series mostly up to 57.5 µM; activity change, negative = cytotoxicity: at the top concentration.
Procedure, shortened: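 Cells, 1,000 per well, were allowed to settle for 16 h at 37 C before compound addition. Five concentrations were tested for 48 h, and viability was read by ATPlite luminescence after 15 min at room temperature.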
% is scaled to controls: 0 for no effect and ±100 for the full control effect.

| Structure (SMILES) | activity change, negative = cytotoxicity |
| --- | --- |
| CCCCOc1ccc(S(=O)(=O)n2c(C)nc3ccccc32)cc1 | 1.76% [at 25.3 µM] (inactive) |
| Cc1onc(-c2ccccc2)c1C(=O)N1CCN(c2ccc([N+](=O)[O-])cc2Cl)CC1 | -14.6% (inactive) |
| C=C(CCC1C(C)(O)CCC2C(C)(C)C(O)CCC12C)C(O)CO (centres undefined) | 3.22% [at 38.5 µM] (inactive) |
| C=C1[C@H]2CC[C@H](C(=O)O)[C@@]23CC[C@H](C3)C1(C)C | -28.4% (inactive) |
| O=C(Nc1ccc(C(F)(F)F)cn1)N1CCN(c2ncccc2C(F)(F)F)CC1 | -9.78% (inactive) |
| CN(C)C(=O)Nc1cc(-c2ccccc2)ccc1N(C)C | 2.32% (inactive) |
| COc1cc(CCc2ccc(OCC=C(C)C)cc2)cc(OC)c1OC | -11.5% [at 38.5 µM] (inactive) |
| O=S1(=O)CCN(Cc2cc(NCC3CCOCC3)c3[nH]c(-c4ccccc4)cc3c2)CC1 | -8.53% (inactive) |
| COc1ccc2[nH]c(=O)c3c(c2c1)OC(C)(C)C=C3 | 8.91% (inactive) |
| O=C(O)C1=CO[C@@H](O[C@@H]2O[C@H](CO)[C@@H](O)[C@H](O)[C@H]2O)[C@@H]2C(CO)=CC[C@H]12 | 11.8% [at 38.5 µM] (inactive) |
| O=C(NCCCN1CCC2(CC1)OCc1ccccc12)[C@H]1CCCN1Cc1ccccc1 | -36.4% (inactive) |
| N#Cc1ccc(COC[C@H]2O[C@@H](n3c(NCc4ccc(Cl)c(Cl)c4)nc4c(N)ncnc43)[C@H](O)[C@@H]2O)cc1 | -2.45% [at 25.3 µM] (inactive) |
| COC(=O)C[C@H]1[C@]2(C)C3=C(C)[C@H](c4ccoc4)C[C@H]3O[C@@H]2[C@H](O)C2[C@](C)(C(=O)OC)C=CC(=O)[C@@]21C (some centres undefined) | -12.9% [at 25.3 µM] (inactive) |
| COc1ccncc1C(=O)NC(=O)Nc1ccc(-c2ccccc2)c(C(F)(F)F)c1 | -4.05% (inactive) |
| COc1cc(C(=O)O)ccc1NC(=O)C1NC(CC(C)(C)C)C(C#N)(c2ccc(Cl)cc2F)C1c1cccc(Cl)c1F (centres undefined) | 11% (inactive) |
| CC1(C)SCCN(S(=O)(=O)c2ccc(Oc3ccncc3)cc2)[C@H]1C(=O)NO | 3.72% (inactive) |
| CC1(C)CCCC2(C)C1C(OC(=O)/C=C/C=C/C=O)C=C1COC(=O)C12O (centres undefined) | 5.33% [at 25.3 µM] (inactive) |
| Cc1ccc(N2CCN(S(=O)(=O)N3CCCCC3)CC2)c(C)c1 | -11.9% (inactive) |
| Nc1nc2c(s1)CCN(Cc1ccc(Cl)cc1)CC2 | 5% (inactive) |
| CCN(c1cc(-c2ccc(CN3CCOCC3)cc2)cc(C(=O)NCc2c(C)cc(C)[nH]c2=O)c1C)C1CCOCC1 | 5.55% (inactive) |

| Structure (SMILES) | activity change, negative = cytotoxicity |
| --- | --- |
| CN1CCN(C2=Nc3ccccc3Nc3ccc(OS(=O)(=O)C(F)(F)F)cc32)CC1 | -0.813% (inactive) |
| CC(C)C[C@H](CO)Nc1nc(S[C@@H](C)c2ccccc2)nc2nc(N)sc12 | 2.52% (inactive) |
| C=C(C)C(=O)O[C@H]1/C(C=O)=C\CC/C(CO)=C/[C@H]2OC(=O)C(=C)[C@@H]2[C@@H]1OC | -0.553% [at 38.5 µM] (inactive) |
| O=C(COc1ccc2ccccc2c1Br)Nc1cccnc1 | 3.99% (inactive) |
| Cc1ccccc1CN1CCn2c1nc1c(c2=O)CN(Cc2ccccc2)CC1 | 1.76% (inactive) |
| Cc1cccc(N2CCN(C(=O)c3cc(S(=O)(=O)N(C)C)ccc3N3CCCC3)CC2)c1C | 6.84% (inactive) |
| COC(=O)CC[C@@H](C)C1CCC2C3CCC4C[C@H](OC(C)=O)CCC4(C)C3C[C@H](O)C21C (some centres undefined) | 5.67% (inactive) |
| CN1CCc2cc3c(cc2C(=O)Cc2cc4c(cc2C1)OCO4)OCO3 | -21.7% [at 38.5 µM] (inactive) |
| CC(=O)O[C@@H]1CC[C@@]2(C)C(CC[C@]3(C)C2[C@H](O)C=C2[C@H]4[C@@H](C)[C@H](C)CC[C@]4(C)CC[C@]23C)[C@@]1(C)C(=O)O (some centres undefined) | 3.19% [at 25.3 µM] (inactive) |
| C=C1C(=O)O[C@H]2C1CCC(C)=C1C(=O)C=C(C)[C@@]12O (some centres undefined) | 2.83% (inactive) |
| CN(C)C(=O)C(=O)c1cn(C)c2cc(Cl)c(C(=O)N3CCC(Cc4ccc(F)cc4)CC3)cc12 | -29.7% (inactive) |
| CC(C)(C)c1ccc(C(=O)Nc2cn3cc(-n4ccnc4)ccc3n2)cc1 | -32.7% (inactive) |
| CCCCCc1ccc(/C=C/C(=O)Nc2cc(Cl)ccc2C(=O)O)cc1 | 0.17% (inactive) |
| Cc1cc(NC(=O)NCCN2CCC(O)(Cc3ccccc3)CC2)c2ccccc2n1 | -6.41% (inactive) |
| C=C1CC2OC(=O)C(=C)C2C(O)/C=C(\C)CCC1O (centres undefined) | 1.79% (inactive) |
| Cc1cc2c(cc1N1C(=O)c3cccc4c(CCCO)ccc(c34)C1=O)n(C)c(=O)n2C | 0.475% [at 25.3 µM] (inactive) |
| O=C(Nc1cc(C(F)(F)F)ccc1N1CCCCC1)c1ccncc1 | 23.3% (inactive) |
| COc1c(C)cc(NC(=O)c2nn(Cc3ccc(F)cc3)c3c2CN(C(=O)c2ccc[nH]2)C[C@]3(C)C(N)=O)cc1C | 16.4% [at 11.6 µM] (inactive) |
| CC(C)c1ccc(NC(=O)Cn2cnc3c2c(=O)n(C)c(=O)n3C)cc1 | 7.63% (inactive) |
